# Only a selection was taken, and hits are over-represented in it overall.
# Chlamy TAG – inducers of TAG accumulation in Chlamydomonas, primary screen, qHTS, Chlamydomonas reinhardtii. Nile Red fluorescence, 72 h. calls only at 10 µM (by protocol). 44,000 compounds, 0.84% hits; call rule not given here;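 also: hits raise Nile Red signal meaning more stored TAG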
# Numbers without * were called inactive; i = inactive; + = active, no number.
SMILES,Chlamy TAG
O=C(Nc1ccc(Br)cc1F)C1CCN(C(=O)c2ccccc2)CC1,i
Cc1ccccc1OCCCCN1CCOCC1,+
COc1cccc(N(C(C)=O)C2=C(N3CCCC3)C(=O)c3ccccc3C2=O)c1,i
COc1ccc(C(=O)Nc2ccc(Cl)cc2C)c(OC)c1,i
O=C(C1CCN(CC2CCCCC2)CC1)N1CCN(c2ccccc2)CC1,i
O=C(CCN1CCCC1)Nc1ccccc1F,i
CCCCOc1ccc(N2C(=O)CC(NCCc3ccccc3)C2=O)cc1 (configuration not stated),i
C=CCc1cc(OC)ccc1OCCn1ccnc1,i
COc1ccc(CC(=O)NC2CCCC2)cc1,i
CCCc1cc(=O)[nH]c(SCc2nc3ccccc3[nH]2)n1,i
O=C(Nc1ccc(N2CCOCC2)c(Cl)c1)c1cncc(Br)c1,i
Fc1ccccc1OCCN1CCOCC1,i
O=C(Cc1ccc(F)cc1)Nc1ccc(S(=O)(=O)N2CCOCC2)cc1,i
CN(CC(O)COc1ccc(F)cc1)C1CCCCC1 (configuration not stated),+
N#C/C(=C/c1ccc(Cl)cc1)c1nc(-c2ccc(F)cc2)cs1,i
Cc1c(Cl)cccc1NS(=O)(=O)c1ccc(NS(=O)(=O)c2ccc(F)cc2)cc1,i
CCC(C)c1ccccc1OCCOCCN1CCOCC1 (configuration not stated),+
CCN(CC)CCN(C)Cc1cccs1,i
O=C(NCc1ccccc1Cl)C1CC(=O)N(c2cccc([N+](=O)[O-])c2)C1 (configuration not stated),i
O=[N+]([O-])c1cccc(CN2CCN(C3CCCC3)CC2)c1,i
Cc1cccc(-c2cc(NC(=O)c3ccccc3[N+](=O)[O-])n[nH]2)c1,i
Brc1ccc(OCCCn2ccnc2)cc1,i
CCN1CCC(N2CCN(c3ccccc3)CC2)CC1,i
Cc1ccccc1NC(=O)COc1cc(C)c(Br)c(C)c1,i
Cc1ccc2nc(N3CCC(C)CC3)c(C=O)c(=O)n2c1,i
SMILES,Chlamy TAG
Cc1ccc(C(C)C)cc1OCCCN1CCNCC1,i
Cc1ccc(CN2CCC(C(=O)NCc3ccccc3Cl)CC2)cc1,+
CCCCN(CC)C(=O)c1ccccc1F,i
Cn1c(SC/C=C/c2ccccc2)nc2ccccc2c1=O,i
O=[N+]([O-])c1ccc(CN2CCN(C3CCCCCC3)CC2)cc1,+
Cc1ccc(NC(=O)C2CC(=O)NC(Nc3nc4ccccc4s3)=N2)cc1 (configuration not stated),i
O=C(CC(c1ccccc1)c1ccccc1)NCc1cccs1,i
COc1c(Cl)ccc(Cl)c1C(=O)NCCc1ccccc1,i
O=C(Nc1ccc2c(c1)C1C=CCC1C(C(=O)O)N2)c1ccc(Cl)cc1Cl (configuration not stated),i
O=C(Nc1cccc(Br)c1)c1cccc(Cl)c1Cl,i
O=C(CN(CCc1ccccc1)S(=O)(=O)c1cc(Cl)ccc1Cl)N1CCOCC1,i
CN(C)S(=O)(=O)c1ccc(C(=O)NC2CCCCCCC2)cc1,i
Cc1ccc(C(=O)c2ccc(N3CCN(C)CC3)c(F)c2)cc1C,+
O=C(O)CCSCC(=O)c1ccc(NS(=O)(=O)c2ccccc2)cc1,+
Cc1cccc(N2CCN(C(=O)C3CCN(CC(C)C)CC3)CC2)c1C,i
COc1ccc(S(=O)(=O)N(CC(=O)N2CCCC2)c2cc(C)cc(C)c2)cc1OC,i
COc1cc(Cl)c(C)cc1NC(=O)c1cccs1,i
Cc1cc(OCC(=O)O)cc(C)c1Cl,i
CCOC(=O)N1CCN(C/C(C)=C/c2ccccc2)CC1,i
CCC(CC)C(=O)Nc1ccc(C(=O)Nc2nccs2)cc1,+
CCc1ccc(NC(=O)C2CCN(C(=O)c3cc(OC)cc(OC)c3)CC2)cc1,i
COc1ccc(/C=C/C(=O)Nc2ccc(NC(=O)c3cc4ccccc4o3)c(OC)c2)cc1,i
Cc1cc(-n2nc(C)cc2C)nc(N)n1,i
COc1ccc(CN(C)C2CCCCC2)cc1,+
Cc1ccccc1OCC(=O)Nc1ccccc1[N+](=O)[O-],i
SMILES,Chlamy TAG
Clc1ccc(CN2CCCCCCC2)cc1,i
CC(=O)Nc1ccc(NC(C)=CC(=O)c2cccnc2)cc1,i
COc1cccc(N(CC(=O)Nc2ccc(OC)cc2OC)S(C)(=O)=O)c1,i
O=C(Nc1ccc([N+](=O)[O-])cc1)c1cccc(Cl)c1Cl,+
COc1ccc(Cc2cnc(NC(=O)Cc3ccccc3)s2)cc1,i
O=C(c1ccc(F)cc1)N1CCN(Cc2ccc([N+](=O)[O-])cc2)CC1,i
COc1cc(CN2CCN(Cc3cccc(Cl)c3)CC2)c([N+](=O)[O-])cc1OC,i
O=C(Nc1ccc(Cc2ccncc2)cc1)c1cc(Br)ccc1Cl,+
N#CCCN(CCC#N)c1nc2c(s1)CCCC2,i
COc1ccc(OC)c(NC(=O)C2CCN(S(=O)(=O)c3ccc(F)cc3)CC2)c1,i
COCCNC(=O)c1ccc2nc(-c3ccco3)c(-c3ccco3)nc2c1,i
O=C(Nc1ccc2c(c1)OCO2)c1ccc2c(c1)OCO2,i

# Source: PubChem (DiRusso Lab, Biochemistry Department, University of Nebraska)
